According to a collection of fitness landscapes (doi:10.1016/j.celrep.2020.107928):
The full ranking holds about 81,000 sequences; the median of “one-hybrid fitness for binding parS DNA” is about -0.17, and the highest 2% start at about 0.51. This excerpt belongs to a sample that is enriched for the highest values.

B1: Caulobacter ParB omega fusion; a variant is named by its letters at X, in order, B8GW30 (parent)
chain: MESVVVGEPGMSEGRRGLGRGLSALLGEVDAAPAQAPGEQLGGSREAPIEILQRNPDQPRRTFREEDLEDLSNSIREKGVLQPILVRPSPDTAGEYQIVAGERAWRAAQRAGLKTVPIMVRELDDLAVLEIGIIENVQRADLNVLEEALSYKVLMEKFERTQENIAQTIGKSXSHVANXMRLLXLPDEVQSYLVSGELTAXHARAIAAAADPVALAKQIIEGGLSVRETEALARKAPNLSAGKSKGGRPPRVKDTDTQALESDLSSVLGLDVSIDHRGSTGTLTITYATLEQLDDLCNRLTRGI

Variants of: B1
Test: one-hybrid fitness for binding parS DNA (scaled: cognate 1, non-cognate 0); higher = stronger binding
Conditions: with parS DNA site
Procedure, shortened: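 Values were rescaled so that cognate is 1 and non-cognate is 0. Each is a fitness, the log change in a variant's read ratio to wild type from Illumina reads of plasmids before and after selection, with three replicate libraries pooled and variants under 10 reads dropped. Selection of the Caulobacter ParB libraries, four specificity codons randomised, used E. coli USO with a HIS3 reporter, site 19 bp from the promoter, on M9-minus-histidine with 0.1 mM IPTG and 5 mM 3-AT for 48 hours at 37°C.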

Row | Variant | one-hybrid fitness for binding parS DNA
1 | TLSH | ≤ 0.2
2 | DKSV | ≤ 0.2
3 | GGQR | ≤ 0.2
4 | GCKT | ≤ 0.2
5 | HKHC | ≤ 0.2
6 | EMRS | ≤ 0.2
7 | QDPW | ≤ 0.2
8 | PVNA | ≤ 0.2
9 | RVEA | 0.483
10 | DVMA | ≤ 0.2
11 | NVYA | ≤ 0.2
12 | RVMA | 0.545
13 | EVQA | ≤ 0.2
14 | NVNA | ≤ 0.2
15 | RVQA | 0.597
16 | RVYA | 0.64
17 | NVQA | ≤ 0.2
18 | RVNA | 0.602
19 | FHNR | ≤ 0.2
20 | KHET | ≤ 0.2
21 | LGQH | ≤ 0.2
22 | KKTT | ≤ 0.2
23 | TGPM | ≤ 0.2
24 | PPMA | ≤ 0.2
25 | WVPV | ≤ 0.2

Row | Variant | one-hybrid fitness for binding parS DNA
26 | GEND | ≤ 0.2
27 | TSEH | ≤ 0.2
28 | PVGA | ≤ 0.2
29 | DVGA | ≤ 0.2
30 | RVLA | 0.565
31 | RVRA | 0.689
32 | NVDA | ≤ 0.2
33 | CVLA | ≤ 0.2
34 | NVLA | ≤ 0.2
35 | RVDA | 0.556
36 | NVRA | ≤ 0.2
37 | DVRA | ≤ 0.2
38 | RVGA | 0.565
39 | EWRT | ≤ 0.2
40 | LSNV | ≤ 0.2
41 | LQAW | ≤ 0.2
42 | ESFC | ≤ 0.2
43 | WPSS | ≤ 0.2
44 | KRVW | ≤ 0.2
45 | IRFN | ≤ 0.2
46 | FLDR | ≤ 0.2
47 | MLTT | ≤ 0.2
48 | YVRR | ≤ 0.2
49 | RCPV | ≤ 0.2
50 | RVCA | 0.608

Row | Variant | one-hybrid fitness for binding parS DNA
51 | NVCA | ≤ 0.2
52 | KMLT | ≤ 0.2
53 | WVPC | ≤ 0.2
54 | CYWL | ≤ 0.2
55 | QPKK | ≤ 0.2
56 | VRCA | ≤ 0.2
57 | RHVQ | ≤ 0.2
58 | RHKC | 0.858
59 | RHKM | 0.358
60 | RHVR | ≤ 0.2
61 | RHVC | 0.773
62 | RHKQ | ≤ 0.2
63 | SHAT | ≤ 0.2
64 | DRYP | ≤ 0.2
65 | IQCS | ≤ 0.2
66 | TYDM | ≤ 0.2
67 | RGVS | 0.516
68 | RGVT | 0.33
69 | RGKD | ≤ 0.2
70 | RGKS | 0.927
71 | RGKY | 0.436
72 | RGVP | ≤ 0.2
73 | RGKT | 0.712
74 | RGKN | 0.369
75 | RGVN | ≤ 0.2

Row | Variant | one-hybrid fitness for binding parS DNA
76 | LSNY | ≤ 0.2
77 | WVRY | ≤ 0.2
78 | MIPI | ≤ 0.2
79 | GELY | ≤ 0.2
80 | GYSK | ≤ 0.2
81 | QACE | ≤ 0.2
82 | NCKN | ≤ 0.2
83 | VNAS | ≤ 0.2
84 | NRKA | ≤ 0.2
85 | DRKA | ≤ 0.2
86 | RRVA | 0.78
87 | NRVA | ≤ 0.2
88 | RRKA | 0.532
89 | YMAC | ≤ 0.2
90 | EHCS | ≤ 0.2
91 | RYQC | 0.898
92 | RYSF | ≤ 0.2
93 | RYQP | ≤ 0.2
94 | RYHY | 0.423
95 | RYQN | 0.318
96 | RYLK | ≤ 0.2
97 | RYLC | 0.955
98 | RYSC | 0.929
99 | RYHR | ≤ 0.2
100 | RYLR | ≤ 0.2

Row | Variant | one-hybrid fitness for binding parS DNA
101 | RYHC | 0.949
102 | RYSK | ≤ 0.2
103 | SLCV | ≤ 0.2
104 | CHLH | ≤ 0.2
105 | CAHG | ≤ 0.2
106 | MLWF | 0.204
107 | KWCS | ≤ 0.2
108 | VPGF | ≤ 0.2
109 | PGPY | ≤ 0.2
110 | ELLG | ≤ 0.2
111 | NRNN | ≤ 0.2
112 | TSHR | ≤ 0.2
113 | SYEV | ≤ 0.2
114 | RYCR | ≤ 0.2
115 | RYRK | ≤ 0.2
116 | RYYQ | ≤ 0.2
117 | RYWC | 0.887
118 | RYYC | 0.975
119 | RYRM | 0.328
120 | RYCF | ≤ 0.2
121 | RYWF | 0.258
122 | RYYR | ≤ 0.2
123 | RYRC | 0.798
124 | RYCC | 0.903
125 | RYWR | ≤ 0.2

Row | Variant | one-hybrid fitness for binding parS DNA
126 | QPAG | ≤ 0.2
127 | WKQT | ≤ 0.2
128 | SDLQ | ≤ 0.2
129 | CPED | ≤ 0.2
130 | GWLY | ≤ 0.2
131 | RYGH | ≤ 0.2
132 | RYGP | ≤ 0.2
133 | RYGC | 0.914
134 | DNPV | ≤ 0.2
135 | DFYG | ≤ 0.2
136 | NFHG | ≤ 0.2
137 | RFHG | 0.974
138 | NFRG | ≤ 0.2
139 | NFCG | ≤ 0.2
140 | DFHG | ≤ 0.2
141 | SFCG | ≤ 0.2
142 | RFRG | 0.992
143 | RFCG | 0.895
144 | NFYG | ≤ 0.2
145 | DFRG | ≤ 0.2
146 | RFYG | 0.899
147 | QYLK | ≤ 0.2
148 | ALTP | ≤ 0.2
149 | ELKN | ≤ 0.2
150 | VNHC | ≤ 0.2

Row | Variant | one-hybrid fitness for binding parS DNA
151 | DHWC | ≤ 0.2
152 | FRFT | ≤ 0.2
153 | TDKR | ≤ 0.2
154 | FTYC | ≤ 0.2
155 | QQPP | ≤ 0.2
156 | WLFI | ≤ 0.2
157 | AEPL | ≤ 0.2
158 | DFLG | ≤ 0.2
159 | RFLG | 0.891
160 | NFGG | ≤ 0.2
161 | RFLH | 0.217
162 | RFGD | ≤ 0.2
163 | RFGG | 0.918
164 | QKFT | ≤ 0.2
165 | TIPM | ≤ 0.2
166 | NRFA | ≤ 0.2
167 | RRFA | 0.806
168 | RRAA | 0.724
169 | DRAA | ≤ 0.2
170 | DRFA | ≤ 0.2
171 | NRAA | ≤ 0.2
172 | RAFI | ≤ 0.2
173 | DPVD | ≤ 0.2
174 | RHVH | ≤ 0.2
175 | RHVP | ≤ 0.2

Row | Variant | one-hybrid fitness for binding parS DNA
176 | RHVG | 0.847
177 | RHKG | 0.879
178 | RHKH | 0.248
179 | RHKD | ≤ 0.2
180 | QEEC | ≤ 0.2
181 | PYTA | ≤ 0.2
182 | QTGF | ≤ 0.2
183 | RWLF | ≤ 0.2
184 | RWLY | 0.266
185 | RWRQ | ≤ 0.2
186 | RWLG | 0.685
187 | RWHP | ≤ 0.2
188 | RWHH | ≤ 0.2
189 | RWNG | 0.797
190 | RWRY | 0.494
191 | RWRG | 0.881
192 | RWHG | 0.754
193 | RWNP | ≤ 0.2
194 | RWNN | 0.355
195 | DKAC | ≤ 0.2
